This is an account of results in PubChem BioAssay (Tox21).

“And” between values parts separate entries of the source, which are not always exact repeats. Equal entries are not always repeated. Results filed as inconclusive are left out. The source holds several records for some structures; these can differ, active in one and inactive in another. The source made the active and inactive calls. Unless noted, calls follow the shape of the dose curve; as a rule, active = well fitted curve in the direction sought with a large enough effect in the repeat runs; inconclusive = weak or mixed curves; inactive = no such curve, though single readings can be large; an effect the other way counts as inactive or inconclusive.

Assay [1] is described as follows: qHTS assay to identify small molecule antagonists of the glucocorticoid receptor (GR) signaling pathway - cell viability counter screen (AID 720693). Also: nearly all actives have a fitted effect of over 55% in size. Also: potency is read from the fitted curve at half-maximal effect. Background: qHTS replaces the single test concentration by a dilution series.
Assay [2] in a line: qHTS assay for identifying genotoxic compounds that show differential cytotoxicity against isogenic chicken DT40 cell lines with known DNA damage response pathways - wild type cell line (AID 743012). Also: nearly all actives have a fitted effect of over 60% in size. Also: potency is read from the fitted curve at half-maximal effect. The procedure, abridged:
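Cytotoxicity in repair-proficient parental chicken DT40 cells serves as the comparator for Rad54/Ku70- and Rev3-deficient lines. Cells were exposed to compounds for 40 h at 37 C/5% CO2, and ATP-based luminescence (CellTiter-Glo) measured viability.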

Assay [3] can be described thus: qHTS assay for identifying genotoxic compounds that show differential cytotoxicity against isogenic chicken DT40 cell lines with known DNA damage response pathways - Rev3 mutant cell line (AID 743014). Also: nearly all actives have a fitted effect of over 55% in size. Also: potency is read from the fitted curve at half-maximal effect.
Assay [4] can be described thus: qHTS assay for identifying genotoxic compounds that show differential cytotoxicity against isogenic chicken DT40 cell lines with known DNA damage response pathways - Rad54/Ku70 mutant cell line (AID 743015). Also: nearly all actives have a fitted effect of over 60% in size. Also: potency is read from the fitted curve at half-maximal effect.
Assay [5] can be described thus: qHTS assay to identify small molecule antagonists of the androgen receptor (AR) signaling pathway - cell viability counter screen (AID 743033; also: nearly all actives have a fitted effect of over 45% in size; also: potency is read from the fitted curve at half-maximal effect).
The target in assay [6] is Androgen receptor (Homo sapiens) (UniProt P10275). Briefly: qHTS assay to identify small molecule agonists of the androgen receptor (AR) signaling pathway (AID 743036; active = well fitted activation curve with a large enough effect in the signal ratio in the repeat runs, with a control signal flat, not every such curve was filed as active; the % refers to the signal ratio; also: potency is read from the fitted curve at half-maximal effect). The procedure, abridged:
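AR-UAS-bla HEK293 cells, plated 4 h before dosing, were treated with compound for 16 h at 37C. beta-Lactamase reporter read after 2 h with LiveBLAzer B/G FRET substrate at room temperature.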

Assay [7] has the same target. Briefly: qHTS assay to identify small molecule agonists of the androgen receptor (AR) signaling pathway using the MDA cell line (AID 743040; also: nearly all actives have a fitted effect of over 20% in size). The procedure, abridged: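 Luciferase read-out, ONE-Glo, 30 min RT. Cells: MDA-kb2 AR-luc, MMTV promoter with AR and GR response elements. Compound exposure 16 h, 37C, 0% CO2, after 5 h pre-incubation. qHTS agonist mode.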
Assay [8] shares this target. Briefly: qHTS assay to identify small molecule antagonists of the androgen receptor (AR) signaling pathway using the MDA cell line (AID 743042; also: nearly all actives have a fitted effect of over 55% in size; also: potency is read from the fitted curve at half-maximal effect). The procedure, abridged: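 MDA-kb2 breast carcinoma cells carrying MMTV-luciferase (AR/GR responsive) were co-treated with compounds and the agonist R1881 for 16 h at 37C. Inhibition read as ONE-Glo luminescence; CellTiter-Fluor fluorescence measured in parallel for cytotoxicity.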

A short description of assay [9]: qHTS assay to identify small molecule antagonists of the androgen receptor (AR) signaling pathway using the MDA cell line - cell viability counter screen (AID 743041; also: nearly all actives have a fitted effect of over 45% in size; also: potency is read from the fitted curve at half-maximal effect). The procedure, abridged: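 Cytotoxicity counter screen: MDA-kb2 AR-luc cells, compound + R1881, 16 h, 37C, 0% CO2; CellTiter-Fluor added at 15.5 h, fluorescence read after 30 min.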
Assay [10] has as its target Androgen receptor (Homo sapiens) (UniProt P10275). Briefly: qHTS assay to identify small molecule antagonists of the androgen receptor (AR) signaling pathway (AID 743035; active = well fitted inhibition curve with a large enough effect in the signal ratio in the repeat runs, not every such curve was filed as active; the % refers to the signal ratio; also: potency is read from the fitted curve at half-maximal effect). The procedure, abridged:
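Steps: seed AR-UAS-bla GripTite HEK293 cells, incubate 4 h at 37C; pin in test compound, then add agonist R1881; incubate 16 h at 37C; add LiveBLAzer B/G FRET substrate, 2 h at room temperature; read fluorescence.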

Androgen receptor (Homo sapiens), sequence (P10275 whole entry, looked up): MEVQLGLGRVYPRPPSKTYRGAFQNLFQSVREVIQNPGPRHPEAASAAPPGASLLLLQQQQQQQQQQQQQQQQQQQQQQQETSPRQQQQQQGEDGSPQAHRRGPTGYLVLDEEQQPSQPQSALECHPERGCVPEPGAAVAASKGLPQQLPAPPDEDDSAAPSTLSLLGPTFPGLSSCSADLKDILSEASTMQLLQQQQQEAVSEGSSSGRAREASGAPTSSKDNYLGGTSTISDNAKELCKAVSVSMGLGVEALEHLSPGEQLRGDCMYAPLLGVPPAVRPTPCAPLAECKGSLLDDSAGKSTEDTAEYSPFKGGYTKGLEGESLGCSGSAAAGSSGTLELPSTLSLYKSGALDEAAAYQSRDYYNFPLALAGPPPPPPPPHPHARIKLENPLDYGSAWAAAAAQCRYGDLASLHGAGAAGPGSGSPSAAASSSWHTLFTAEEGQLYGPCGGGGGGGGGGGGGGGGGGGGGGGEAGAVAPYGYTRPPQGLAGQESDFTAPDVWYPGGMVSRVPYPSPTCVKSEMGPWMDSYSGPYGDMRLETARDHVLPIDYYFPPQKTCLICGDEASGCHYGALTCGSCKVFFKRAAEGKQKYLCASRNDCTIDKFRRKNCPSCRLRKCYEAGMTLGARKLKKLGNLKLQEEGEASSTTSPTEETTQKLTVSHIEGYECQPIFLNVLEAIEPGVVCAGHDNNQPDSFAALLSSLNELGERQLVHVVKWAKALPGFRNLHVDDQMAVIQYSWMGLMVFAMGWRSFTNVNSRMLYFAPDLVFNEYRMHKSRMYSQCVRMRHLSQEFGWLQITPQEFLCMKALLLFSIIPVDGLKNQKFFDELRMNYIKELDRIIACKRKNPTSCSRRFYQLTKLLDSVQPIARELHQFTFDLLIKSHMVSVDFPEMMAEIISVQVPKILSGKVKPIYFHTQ

As for `CCCCCCCCCCCC[N+](C)(C)C`, the Potency is 24.5 µM (active) and 17.4 µM (active) and 38.9 µM (active) in assay [1]; 861 nM (active) and 243 nM (active) and 217 nM (active) in [2]; 432 nM (active) and 137 nM (active) and 217 nM (active) in assay [3]; 543 nM (active) and 217 nM (active) in [4]; 48.9 µM (active) and 49 µM (active) and 38.9 µM (active) in assay [5].

Consider `CC(=O)Nc1ccc(C(=O)CCl)cc1`, for which the Potency result in [1], in assay [5], in assay [6] and in assay [8] was “inactive” throughout. Also, the Potency result in [2] was “inactive and 1.72 µM (active)”; in [3], 1.93 µM (active); in assay [4], 1.72 µM (active). In addition, in [7], the call was inactive.

As to `CCOC(=O)C(C)C(C)=O` (stereo unspecified), the Potency result in assay [1], in assay [2], in assay [3], in [4], in assay [5] and in [9] was “inactive” throughout.

As to `CN(C)c1ccc(C(=C2C=CC(=[N+](C)C)C=C2)c2ccccc2)cc1`, the Potency in assay [1] is 195 nM (active); in assay [2] it was 1.06 µM (active) and 13.7 nM (active); in assay [3], 1.19 µM (active) and 7.7 nM (active); in assay [4] it was 1.5 µM (active) and 10.9 nM (active); in assay [5], 155 nM (active).

As for `O=Cc1ccc(Cl)cc1`, the Potency result in assay [1], in [2], in assay [3], in [4], in [5] and in assay [10] was “inactive” in each case. Further, the Potency entry in assay [9] and in [8] was “inactive” in each case. Besides, the Potency in [6] was 19.4 µM (active).

With `CCN(CC)C(=S)SSC(=S)N(CC)CC`, the Potency result in [1] and in assay [6] was “inactive” in each case. The Potency in assay [2] is 106 nM (active) and 96.9 nM (active) and 19.8 nM (active); in [3], 119 nM (active) and 96.9 nM (active) and 38.4 nM (active); in assay [4], 106 nM (active) and 96.9 nM (active) and 68.6 nM (active); in [5], 425 nM (active) and 138 nM (active) and 100 nM (active); in assay [10], 123 nM (active); in assay [9] it was 376 nM (active) and 243 nM (active) and 222 nM (active). The Potency in [8] was 266 nM (active) and 217 nM (active) and 140 nM (active). For the same molecule, the molecule was called inactive in assay [7].

For `C=C(C)C1CC=C(C)C(OC(C)=O)C1` (stereo unspecified), the Potency result in assay [1], in [2], in assay [3], in assay [4], in assay [5] and in assay [9] was “inactive” in each case.

Take `CN1C(=O)c2ccc([N+](=O)[O-])cc2C1=O`: the Potency entry in [1], in assay [2], in [3], in assay [4], in [5] and in [10] was “inactive” each time. The Potency result in assay [6], in assay [9] and in [8] was “inactive” throughout. In addition, the call in assay [7] was inactive.

`CC(=O)OCCOCCOCCOC(C)=O`: the Potency result in assay [1], in assay [2], in assay [3], in assay [4], in assay [5] and in [9] was “inactive” each time.

As for `Cc1cccc([N+](=O)[O-])c1C(=O)O`, the Potency entry in assay [1], in assay [2], in assay [3], in [4], in assay [5] and in assay [9] was “inactive” each time.

In the case of `CCN1CCCC1CNC(=O)c1cc(S(=O)(=O)CC)c(N)cc1OC` (stereo unspecified), the Potency result in assay [1], in [2], in [3], in [4], in assay [5] and in assay [9] was “inactive” each time.

`Cc1ccnc2c1NC(=O)c1cccnc1N2C1CC1`: the Potency entry in assay [1], in assay [2], in assay [3], in assay [4], in assay [5] and in assay [9] was “inactive” in each case.

Take `CC(C)(C)c1cc(C(C)(C)C)c(O)c(C(C)(C)C)c1`: the Potency entry in [1], in assay [2], in assay [3], in [4], in [5] and in [9] was “inactive” each time.

Take `CC(C)(O)CCC(C)(C)O`: the Potency entry in assay [1], in assay [2], in assay [3], in assay [4], in assay [5] and in assay [9] was “inactive” each time. Moreover, the Potency result in [8] was “inactive”. In addition, the outcome in assay [7] was inactive.

Take `CO[Si](OC)(OC)c1ccccc1`: the Potency result in [1], in [2], in assay [3], in [4], in assay [5] and in [9] was “inactive” each time.

For `CCOc1ccc2c(c1)C(C)=CC(C)(C)N2`, the Potency entry in assay [1], in assay [5], in [10], in [9] and in assay [8] was “inactive” throughout. For the same molecule, the Potency in assay [2] was 13.3 µM (active) and 13.7 µM (active); in assay [3] it was 26.6 µM (active) and 27.2 µM (active) and 17.2 µM (active); in assay [4], 21.1 µM (active) and 54.2 µM (active) and 15.4 µM (active). In assay [7], the outcome was inactive.

As to `O=C(Cl)c1cccc(C(=O)Cl)c1`, the Potency entry in [1], in assay [2], in assay [3], in [4], in [5] and in [9] was “inactive” in each case.

With `CC(=O)CC(C)=O`, the Potency result in assay [1], in assay [2], in assay [3], in assay [5] and in assay [9] was “inactive” throughout.

With `NC12CC3CC(CC(C3)C1)C2`, the Potency entry in [1], in assay [2], in [4], in assay [5] and in assay [9] was “inactive” in each case.

On to `Nc1cc(Cl)c(-c2cc(Cl)c(N)cc2Cl)cc1Cl`, for which the Potency in assay [1] is 54.9 µM (active) and 49 µM (active); in assay [2] it was 5.44 µM (active) and 4.86 µM (active); in assay [3], 2.43 µM (active) and 5.45 µM (active); in assay [5] it was 43.6 µM (active) and 49 µM (active); in [10], 21.9 µM (active) and 17.4 µM (active); in assay [9], 61.1 µM (active). Also, the Potency in assay [8] is 54.4 µM (active) and 68.6 µM (active). The call in assay [7] was inactive.
